Reference: PubChem BioAssay AID1159580 (chemical genetic matrix, 2015)
Screen size: about 5,500 compounds; about 2,000 (36%) were called active. Not shown: some 18% with an inconclusive outcome. Cut-off read from the data, not from the text of the source: active = normalized growth mostly below about 0.91 (no sharp cut-off); inconclusive = no clear call, values can overlap the other calls; inactive = mostly above about 0.92. This is one part of the list.

Experiment: chemical genetic growth profiling, strain panel (AID 1159580);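 note: tested at 20 µM; growth read once vehicle control cultures reached saturation at 30 °C; 1 = growth at the plate median or of vehicle wells; lower values mean less growth of the strain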
Conditions: growth OD

Measured: normalized growth

CCCCC(=O)N(Cc1ccc(-c2ccccc2-c2nn[nH]n2)cc1)[C@H](C(=O)O)C(C)C
inactive: S. cerevisiae deletion strains, locus YJR066W, strain TOR1, hits give low values 0.959 | S. cerevisiae deletion strains, locus YJR075W, strain HOC1, hits give low values 1 | S. cerevisiae deletion strains, locus YKL009W, strain mrt4, hits give low values 0.968 | S. cerevisiae deletion strains, locus YKL068W, hits give low values 0.964 | S. cerevisiae deletion strains, locus YKL085W, strain MDH1 (second series), hits give low values 0.959 | S. cerevisiae deletion strains, locus YKL085W, strain MDH1, hits give low values 0.959 | S. cerevisiae deletion strains, locus YKL160W, strain elf1, hits give low values 1.01 | S. cerevisiae deletion strains, locus YKL190W, strain CNB1, hits give low values 0.986 | S. cerevisiae deletion strains, locus YKR001C, strain vps1, hits give low values 0.987 | S. cerevisiae deletion strains, locus YKR026C, strain gcn3, hits give low values 0.985 | S. cerevisiae deletion strains, locus YKR091W, strain srl3, hits give low values 0.981 | S. cerevisiae deletion strains, locus YLL001W, strain dnm1, hits give low values 0.993 | S. cerevisiae deletion strains, locus YLL026W, hits give low values 0.998 | S. cerevisiae deletion strains, locus YLL041C, strain sdh2, hits give low values 1 | S. cerevisiae deletion strains, locus YLR027C, strain aat2, hits give low values 0.999 | S. cerevisiae deletion strains, locus YLR039C, strain RIC1, hits give low values 0.963 | S. cerevisiae deletion strains, locus YLR058C, strain SHM2, hits give low values 1 | S. cerevisiae deletion strains, locus YLR102C, strain apc9, hits give low values 0.975 | S. cerevisiae deletion strains, locus YLR113W, strain HOG1, hits give low values 0.987 | S. cerevisiae deletion strains, locus YLR221C, strain rsa3, hits give low values 0.977 | S. cerevisiae deletion strains, locus YLR258W, strain gsy2, hits give low values 0.989 | S. cerevisiae deletion strains, locus YLR262C, strain YPT6 (second series), hits give low values 1 | S. cerevisiae deletion strains, locus YLR262C, strain YPT6, hits give low values 0.981 | S. cerevisiae deletion strains, locus YLR268W, strain sec22, hits give low values 0.977 | S. cerevisiae deletion strains, locus YLR320W, strain mms22, hits give low values 0.993 | S. cerevisiae deletion strains, locus YLR330W, strain CHS5, hits give low values 0.99 | S. cerevisiae deletion strains, locus YLR342W, strain FKS1 (second series), hits give low values 1.01 | S. cerevisiae deletion strains, locus YLR342W, strain FKS1, hits give low values 1.02 | S. cerevisiae deletion strains, locus YLR357W, strain rsc2, hits give low values 0.976 | S. cerevisiae deletion strains, locus YLR370C, strain arc18, hits give low values 1 | S. cerevisiae deletion strains, locus YLR371W, strain rom2, hits give low values 0.977 | S. cerevisiae deletion strains, locus YLR384C, strain iki3, hits give low values 1.01 | S. cerevisiae deletion strains, locus YLR418C, strain cdc73, hits give low values 0.989 | S. cerevisiae deletion strains, locus YML016C, strain PPZ1, hits give low values 0.994 | S. cerevisiae deletion strains, locus YML032C, strain rad52, hits give low values 0.985 | S. cerevisiae deletion strains, locus YML120C, strain ndi1, hits give low values 0.981 | S. cerevisiae deletion strains, locus YML124C, strain tub3, hits give low values 0.985 | S. cerevisiae deletion strains, locus YMR058W, strain fet3, hits give low values 0.982 | S. cerevisiae deletion strains, locus YMR078C, strain ctf18, hits give low values 0.995 | S. cerevisiae deletion strains, locus YMR125W, strain sto1, hits give low values 0.932 | S. cerevisiae deletion strains, locus YMR129W, hits give low values 0.983 | S. cerevisiae deletion strains, locus YMR205C, strain PFK2, hits give low values 0.994 | S. cerevisiae deletion strains, locus YMR223W, strain ubp8, hits give low values 0.994 | S. cerevisiae deletion strains, locus YMR231W, strain pep5, hits give low values 1 | S. cerevisiae deletion strains, locus YMR263W, strain SAP30, hits give low values 0.975 | S. cerevisiae deletion strains, locus YMR307W, strain GAS1, hits give low values 1.04 | S. cerevisiae deletion strains, locus YNL067W, strain RPL9B, hits give low values 0.985 | S. cerevisiae deletion strains, locus YNL071W, strain lat1, hits give low values 0.991 | S. cerevisiae deletion strains, locus YNL128W, strain TEP1, hits give low values 0.969 | S. cerevisiae deletion strains, locus YNL153C, strain GIM3, hits give low values 0.991 | S. cerevisiae deletion strains, locus YNL183C, strain NPR1, hits give low values 0.956 | S. cerevisiae deletion strains, locus YNL209W, strain ssb2, hits give low values 0.989 | S. cerevisiae deletion strains, locus YNL233W, strain BNI4, hits give low values 0.995 | S. cerevisiae deletion strains, locus YNL248C, strain rpa49, hits give low values 0.947 | S. cerevisiae deletion strains, locus YNL250W, strain rad50, hits give low values 0.944 | S. cerevisiae deletion strains, locus YNL271C, strain bni1, hits give low values 0.98 | S. cerevisiae deletion strains, locus YNL298W, strain CLA4, hits give low values 0.971 | S. cerevisiae deletion strains, locus YNL307C, strain MCK1, hits give low values 0.98 | S. cerevisiae deletion strains, locus YNL322C, strain KRE1 (second series), hits give low values 0.988 | S. cerevisiae deletion strains, locus YNL322C, strain KRE1, hits give low values 0.981 | S. cerevisiae deletion strains, locus YNR049C, strain mso1, hits give low values 0.965 | S. cerevisiae deletion strains, locus YNR052C, strain pop2, hits give low values 0.991 | S. cerevisiae deletion strains, locus YOL006C, strain TOP1, hits give low values 1.01 | S. cerevisiae deletion strains, locus YOL012C, strain htz1 1.43 | S. cerevisiae deletion strains, locus YOL147C, strain pex11, hits give low values 0.98 | S. cerevisiae deletion strains, locus YOR001W, strain rrp6, hits give low values 0.988 | S. cerevisiae deletion strains, locus YOR061W, strain CKA2, hits give low values 0.985 | S. cerevisiae deletion strains, locus YOR069W, strain VPS5, hits give low values 0.989 | S. cerevisiae deletion strains, locus YOR070C, strain gyp1, hits give low values 0.994 | S. cerevisiae deletion strains, locus YOR080W, strain dia2, hits give low values 0.988 | S. cerevisiae deletion strains, locus YOR083W, strain WHI5, hits give low values 1.01 | S. cerevisiae deletion strains, locus YOR106W, strain vam3, hits give low values 0.998 | S. cerevisiae deletion strains, locus YOR136W, strain idh2, hits give low values 0.991 | S. cerevisiae deletion strains, locus YOR144C, strain elg1, hits give low values 0.988 | S. cerevisiae deletion strains, locus YOR231W, strain MKK1, hits give low values 0.963 | S. cerevisiae deletion strains, locus YOR265W, strain rbl2, hits give low values 0.999 | S. cerevisiae deletion strains, locus YOR270C, strain vph1, hits give low values 0.997 | S. cerevisiae deletion strains, locus YOR290C, strain snf2, hits give low values 0.962 | S. cerevisiae deletion strains, locus YOR316C, strain cot1, hits give low values 0.98 | S. cerevisiae deletion strains, locus YPL051W, strain arl3, hits give low values 1.01 | S. cerevisiae deletion strains, locus YPL055C, strain LGE1, hits give low values 0.974 | S. cerevisiae deletion strains, locus YPL078C, strain atp4, hits give low values 0.989 | S. cerevisiae deletion strains, locus YPL106C, strain sse1, hits give low values 0.956 | S. cerevisiae deletion strains, locus YPL240C, strain hsp82, hits give low values 1 | S. cerevisiae deletion strains, locus YPL241C, strain CIN2, hits give low values 0.991 | S. cerevisiae deletion strains, locus YPL256C, strain CLN2, hits give low values 0.908 | S. cerevisiae deletion strains, locus YPR119W, strain clb2, hits give low values 0.991 | S. cerevisiae deletion strains, locus YPR141C, strain kar3, hits give low values 0.963 | S. cerevisiae deletion strains, locus YPR163C, strain tif3, hits give low values 0.978 | S. cerevisiae deletion strains, locus YPR167C, strain met16, hits give low values 0.976 | S. cerevisiae deletion strains, strain wtn01, hits give low values 0.96 | S. cerevisiae strains, strain wild type, hits give low values 0.973
